# Data from PubChem BioAssay AID449746 (Sanford-Burnham Center for Chemical Genomics, 2010).
# About 680 (34%) of roughly 2,000 compounds were called active. No stated cut-off is given here; in the data, active means inhibition mostly above about 28% (no sharp cut-off); inactive means mostly below about 22%. A selection follows.
# Assay: PMA/ionomycin-induced NF-kB reporter inhibitors, 697 retest, confirmation, B-cell NF-kB inhibitor project, cell-based, luminescence, single concentration (AID 449746)
# Conditions: 697 B-cell NF-kB luciferase, 16 h, at 4 µM, active compounds read high
row,SMILES,inhibition
1,CCCCCCCCCCCCn1ccc(=N)cc1,50% (active)
